Here are results for 12 molecules from PubChem BioAssay (NCI).

This is part of a sample that, as a whole, favours compounds with a hit. Of some 83,000 tested, about 20% had one in any assay.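 Note: values are percent growth. 100 is the growth of untreated cells, values between 100 and 0 indicate rising inhibition; between -100 and 0 indicates cell death.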 A number with no mark means an inactive call. Calls of active or inactive are those of the source. How the source made its calls: active means growth percent below 10; inactive means the rest.

The subject of the experiment is MDA-MB-468 breast. As to the kind of experiment: NCI-60 one-dose screen, 48 h (100 = growth as untreated, 0 = no growth, -100 = all killed). The note with it: 10 µM unless noted.

On to `c1ccc(CC(NCCNC(Cc2ccccc2)c2ccccc2)c2ccccc2)cc1` (configuration not stated), for which the growth was -32.9% (active).
As for `C#C[C@@]1(O)[C@@H](CO)O[C@@H](n2cc(-c3ccco3)c3c(N)ncnc32)[C@@H]1O`, the figure is 49.5%; as for `C[C@@]1(CCC#N)[C@H]2CC[C@@H]3[C@H]4[C@H](C(=O)/C=C/c5cccnc5)CC[C@]4(C#N)CC[C@@]3(C)[C@]2(C)CC[C@H]1C(=O)/C=C/c1cccnc1`, 57.9%; as for `CC(=O)/C(N=Nc1ccc(S(=O)(=O)c2ccc(N=N/C(C(C)=O)=C(/C)O)cc2)cc1)=C(\C)O`, 108%.
For `O=C1Nc2ccc(Cl)cc2/C1=C\c1c(-c2ccc(Cl)cc2)nc2sc(C3CC3)nn12`, the growth is 66.4%.
In the case of `COc1ccc(-c2cc(-c3cc4ccccc4oc3=O)n(-c3ccccc3)n2)cc1` it was 87.3%; in that of `O=c1c2ccccc2sc2c(NCCCNCCO)nc3ccccc3c12`, -57.3% (active).
As for `COc1ccc2nc3cc(Cl)ccc3c(N3CCN(c4nccc(NCc5ccccc5)n4)CC3)c2c1`, the figure is 15%.
In the case of `C(=C(\C1=NCCN1)n1cnc2ccccc21)/c1ccc2ccccc2c1` it was 26.2%; in that of `COC1CC2CCC(C)C(O)(O2)C(=O)C(=O)N2CCCCC2C(=O)OC(C(C)CC2CCC(O)C(OC)C2)CC(=O)C(C)C=C(C)C(O)C(OC)C(=O)C(C)CC(C)/C=C/C=C/C=C1C` (configuration not stated), 23.3%; in that of `COc1ccc([C@@H]2[C@@H](O)C(=O)N2c2cc(OC)c(OC)c(OC)c2)cc1F`, -3.08% (active).
In the case of `CCOc1ccc(-n2nc(C(=O)Nc3ccccc3)nc2-c2cc(OC)c(OC)c(OC)c2)cc1`, the growth was 42.5%.
